Source: PubChem BioAssay (Tox21)
Several values for one entry are separate records, joined by “and”; a condition that tells them apart may be missing. Equal values may be shown once. Records with an inconclusive call do not appear. Where a call stands in place of a potency, no number is given. Activity calls are given as the source filed them. The call rests on the fitted dose curve; in most records, active means well fitted activation curve with a large enough effect in the signal ratio in the repeat runs (not every such curve was filed as active); inconclusive means weak or mixed curves, or effect the other way; inactive means no such curve, though single readings can be large or run the other way; the % refers to the signal ratio.

experiment: qHTS assay for small molecule agonists of the antioxidant response element (ARE) signaling pathway (AID 743202); conditions: HepG2 ARE-bla reporter, beta-lactamase FRET, 16 h; series mostly up to 73.3 µM
Excerpt: U.S. Tox21 Program National Center for Advancing Translational Sciences [NCATS] NIH Chemical Genomics Center [NCGC] U.S. Environmental Protection Agency [EPA] National Institutes of Environmental Health Sciences [NIEHS] National Toxicology Program [NTP] U.S. Food and Drug Administration [FDA] Tox21 Assay Overview: Oxidative stress has been implicated in the pathogenesis of a variety of diseases ranging from cancer to neurodegeneration. The antioxidant response element (ARE) signaling pathway plays an important role in the amelioration of oxidative stress. The CellSensor ARE-bla HepG2 cell line (Invitrogen) can be used for analyzing the Nrf2/antioxidant response signaling pathway. Nrf2 (NF-E2-related factor 2) and Nrf1 are transcription factors that bind to AREs and activate these genes. The CellSensor ARE-bla Hep G2 cell line contains a beta-lactamase reporter gene under control of the Antioxidant Response Element (ARE) stably integrated into HepG2 cells. The activation of the report gene under culture conditions can be detected by fluorescence intensity. This cell line has been used to screen the Tox21 10K compound library to identify agonists that induce oxidative stress.
Tox21 Assay Protocol Summary: The ARE-bla cells were dispensed at 2,000 cells/5 ul/well in 1536-well black wall/clear bottom plates using a Multidrop dispenser. After the assay plates were incubated at a 37 C/5% CO2 incubator for 5 hours, 23 nL of compounds dissolved in DMSO, positive controls or DMSO only was transferred to the assay plate by a pin tool. The plates were incubated at 37 C for 16 hours. After 1 uL of LiveBLAzer B/G FRET substrate was added using a Flying Reagent Dispenser, the plates were incubated at room temperature for 2 hours, and fluorescence intensity was measured by an Envision plate reader.
Potency means the concentration at half of the fitted maximal effect.

SMILES | Potency
Cc1cccc(O)c1 | inactive
C[Si](O[Si](C)(C)C)O[Si](C)(C)C | inactive
Oc1cccc2ccccc12 | 31.4 µM (active) and 30.6 µM (active)
CCCCCC(N)=O | inactive
OCC(CO)(CBr)CBr | inactive
CC(C)(N)CO | inactive
OC[C@H]1O[C@@](CO)(O[C@H]2O[C@H](CO)[C@@H](O)[C@H](O)[C@H]2O)[C@@H](O)[C@@H]1O | inactive
CCOC(=O)NNc1nncc2ccccc12 | inactive
O=C(O)CCCCCCCCCCC(=O)O | inactive
C#C[C@]1(O)CC[C@H]2[C@@H]3CCC4=CC(=O)CC[C@@H]4[C@H]3CC[C@@]21C | 24.3 µM (active)
CSCCC=O | inactive
C[C@H]1C[C@H]2[C@@H]3CCC4=CC(=O)C=C[C@]4(C)[C@@]3(F)[C@@H](O)C[C@]2(C)[C@@]1(O)C(=O)CO | inactive
O=S1(=O)CC=CC1 | inactive
c1ccc2scnc2c1 | inactive
Cc1ccc2oc(=O)ccc2c1 | inactive
C[C@H]1C[C@@H]2[C@H]([C@@H](O)C[C@@]3(C)[C@H]2CC[C@]3(O)C(=O)CO)[C@@]2(C)C=CC(=O)C=C12 | inactive
FC(F)(F)c1ccc(Cl)c(Cl)c1 | inactive
Nc1cc([N+](=O)[O-])ccc1O | 17.1 µM (active)
N[C@@H](Cc1cc(I)c(Oc2cc(I)c(O)c(I)c2)c(I)c1)C(=O)O | inactive
CCCCCC1=CCCC1=O | inactive

SMILES | Potency
C/C=C1/CC2C=CC1C2 (stereo not given) | inactive
CCCCOC(=O)COc1ccc(Cl)cc1Cl | inactive
O=C=NCCCCCCN=C=O | inactive
O=[N+]([O-])c1ccc(/C=C/c2ccc([N+](=O)[O-])cc2S(=O)(=O)O)c(S(=O)(=O)O)c1 | inactive
O=C1CCC(N2C(=O)c3ccccc3C2=O)C(=O)N1 (stereo not given) | inactive
c1ccc(OCCOc2ccccc2)cc1 | inactive
O=P(OC(CCl)CCl)(OC(CCl)CCl)OC(CCl)CCl | inactive
CCC(O)OCCCOC (stereo not given) | inactive
O=C(O)c1ccc(C(=O)O)cc1 | inactive
O=c1[nH]c(=O)n([C@H]2C[C@H](O)[C@@H](CO)O2)cc1Br | inactive
O=C(OCCOCCOC(=O)c1ccccc1)c1ccccc1 | inactive
CC(=O)c1ccccc1 | inactive
COc1ccc(NC(C)=O)cc1N | inactive
O=C(CC(C(=O)OC1CCCCC1)S(=O)(=O)O)OC1CCCCC1 (stereo not given) | inactive
CCc1ccc(CCOc2ccc(CC3SC(=O)NC3=O)cc2)nc1 (stereo not given) | 17.2 µM (active)
CCc1cccc(C)c1N | inactive
O=C(O)[C@H](O)[C@@H](O)[C@H](O)[C@H](O)CO | inactive
OCc1cccnc1 | inactive
CC1=CCC2CC1C2(C)C (stereo not given) | inactive
C=C(C)C(=O)O[C@H]1C[C@@H]2CC[C@@]1(C)C2(C)C | inactive
